Among all 64,000 compounds or so, about 1,900 (3%) were called active. This excerpt belongs to a sample that is enriched for actives. Unmarked numbers belong to inactive results.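 The calls were made as follows: active = fluorescence rise, raw or as B-score row- and column-corrected plate score, outside the 99.7% band of its plate's samples, either direction; inactive = the rest.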

For 102 compounds, B-score results are on record in PubChem BioAssay AID626 (Vanderbilt High Throughput Screening Facility, 2007).

For this assay, the system named is Muscarinic acetylcholine receptor M1. The assay can be described thus: direct activation of M1 receptor calcium signal – CHO-M1 cells, Fluo-4 calcium, agonist mode, primary screen (AID 626). As to conditions: Fluo-4 calcium fluorescence, at 10 µM, active compounds read high.
In the case of `CCc1ccc(N(CC)c2ncnc3nc[nH]c23)cc1`, the B-score is 0.205.

As to `CCn1c(SCCC(C)C)nnc1-c1c[nH]c2ccccc12`, the B-score was 0.584.

As for `COc1ccc(OC)c(S(=O)(=O)Nc2ccccc2F)c1`, the B-score was -0.55.

Turning to `COc1ccc(C(=O)OCC(=O)c2ccc(C)c(S(=O)(=O)N3CCOCC3)c2)cc1OC`, the B-score was 11.4 (active).

`CCOc1cc(C(=S)N2CCOCC2)ccc1O`: the B-score is 0.0946.

For `COc1ccc(-c2c3c(=O)n(C)c(=O)n(C)c3cn2NC(C)=O)cc1`, the B-score is 0.218.

As for `Cc1cc(OCCN2CCCC2)ccc1C(C)C`, the B-score is -1.57.

As to `O=C(Nc1nnc(CCc2ccccc2)s1)C1CCCO1` (configuration not stated), the B-score is -0.799.

On to `O=C(c1cn(-c2ccccc2)nc1-c1cccnc1)N1CCCCC1`, for which the B-score is 0.178.

In the case of `COc1ccc2nc(N3CCCC(O)C3)c(C#N)cc2c1` (configuration not stated), the B-score was 15 (active).

Consider `COC(=O)c1cc(C(=O)CSc2nc(C)cc(C)n2)ccc1O`, for which the B-score is -0.00415.

For `CCOc1ccc2[nH]c(=O)c(CN(Cc3nnnn3Cc3ccccc3)CC3CCCO3)cc2c1` (configuration not stated), the B-score was 3.01 (active).

On to `O=C(O)CCC(=O)NCc1ccc2[nH]c3c(c2c1)CCCC3`, for which the B-score is 1.3.

As to `COCCNC(=O)C(c1ccc(C)o1)N(Cc1ccccc1)C(=O)Cn1nnc2ccccc21` (configuration not stated), the B-score is -0.295.

For `Cc1cc(Nc2ccccc2)n(CCC#N)n1`, the B-score is -0.373.

`C(=N\n1cnnc1)/c1cccnc1`: the B-score was 7.81 (active).

For the compound `CC(=O)N1CCN(C(=O)Nc2cccc(C(F)(F)F)c2)CC1`, the B-score is 1.54.

With `COC(=O)c1ccc(CSc2ccccc2C)o1`, the B-score was -0.274.

Consider `CCOc1cc(S(=O)(=O)NC2CC(C)(C)NC(C)(C)C2)ccc1F`, for which the B-score was -1.83.

As for `CC1CCCC(C)N1C(=O)CN1CCN(c2nc(-c3ccc(F)cc3)cs2)CC1` (configuration not stated), the B-score was 2.64 (active).

With `Cc1nc2cc(S(=O)(=O)C(F)(F)F)ccc2s1`, the B-score was 0.0196.

As for `CN1CCN(CC(=O)Nc2sc3c(c2C#N)CCC(C(C)(C)C)C3)CC1` (configuration not stated), the B-score was -0.211.

As to `C/C(Cl)=C\Cn1c(Nc2cccc(C)c2)nc2c1c(=O)n(C)c(=O)n2C`, the B-score was 0.177.

Turning to `CCSc1nc(C)nc2c1oc1ccccc12`, the B-score was 0.362.

Turning to `CCOC(=O)C1CCCN(C(=O)c2cncc(Br)c2)C1` (configuration not stated), the B-score was -0.115.

On to `Nc1ccc(SCCN2C(=O)c3ccccc3C2=O)cc1`, for which the B-score was 13.8 (active).

On to `COc1ccc(C2C(C(=O)N3CCN(c4ccc(OC)cc4)CC3)c3ccccc3C(=O)N2C)cc1` (configuration not stated), for which the B-score was 4.34 (active).

As to `Cc1ccc(N2CCN(S(=O)(=O)c3ccc(F)cc3)CC2)c(C)c1`, the B-score was 1.76.

Regarding `CC(=O)N1CCN(C(=O)c2cccc(S(=O)(=O)Nc3ccc(C)cc3)c2)CC1`, the B-score is 0.272.

Consider `Cc1ccc(Cn2ccc(NC(=O)c3cc(C(C)C)on3)n2)cc1`, for which the B-score is -1.01.

Consider `CCOC(=O)c1ccc(NC(=O)Cn2nnc(-c3ccc(C)cc3)n2)cc1`, for which the B-score was -0.837.

Regarding `COC(=O)c1ccccc1NC(=O)c1cncc(Br)c1`, the B-score is 0.529.

As to `O=C(c1ccccc1)c1cccn1CC(=O)N1CCN(c2ccc(F)cc2)CC1`, the B-score is -0.56.

Take `Cn1c(=NC(=O)CSCC(=O)N2CCCCC2)sc2ccccc21`: the B-score is -0.071.

For `CS(=O)(=O)N(CC(=O)N1CCOCC1)c1ccc2c3c(cccc13)CC2`, the B-score was 0.155.

Regarding `Cc1ccc(NC2=NC(c3ccccc3)n3c(nc(C)cc3=O)N2)cc1` (configuration not stated), the B-score is -0.0683.

On to `Cc1ccc(-c2csc3nnc(SCC(=O)NCc4ccco4)n23)cc1`, for which the B-score is 0.495.

For `CCOc1ccc(NC(=O)N2CCN(CC)CC2)cc1`, the B-score was -1.38.

For `CCOC(=O)c1c(N)c(C#N)nn1-c1ccccc1C(=O)OC`, the B-score is -0.00838.

In the case of `COc1cc(C(=O)Nc2oc(-c3ccccc3)c(-c3ccccc3)c2C#N)cc(OC)c1OC`, the B-score is 3.33 (active).

With `CCN(CC)c1ccc2cc(C(=O)O)c(=O)oc2c1`, the B-score is 17.2 (active).

With `CC(C)C[C@H](NC(=O)Nc1cccc(C(F)(F)F)c1)C(=O)O`, the B-score was 0.0481.

Turning to `CCOc1cccc(-n2nnnc2-c2ccc(OC)cc2)c1`, the B-score was -0.152.

Take `CCOC(=O)c1c(NC(=O)CSc2nnc(CN3CCOCC3)n2C)sc2c1CCCC2`: the B-score was 0.743.

For `Cc1cccc(CC(=O)Nc2c3c(nn2-c2cccc(Cl)c2)CS(=O)C3)c1` (configuration not stated), the B-score was -1.33.

In the case of `CC(=O)c1c(C)c[nH]c1C`, the B-score was 0.323.

`CCOC(=O)N1CCC(C(N)=O)CC1`: the B-score is -0.221.

As to `CCSc1ncnc2c(C#N)c3n(c12)CCCCC3`, the B-score is -0.0416.

Regarding `CN(C)c1ccc(NC(=O)c2ccncc2)c2ccccc12`, the B-score was 0.268.

With `CC(NC(=O)CSc1nc2c(cc1C#N)CN(C)CC2)c1ccccc1` (configuration not stated), the B-score is 6.81 (active).

Turning to `C1=C(CCNc2ncnc3c2cnn3-c2ccccc2)CCCC1`, the B-score was 0.14.

For `CCCCn1c(SCC(=O)NCCc2ccc(OC)c(OC)c2)nc2c1c(=O)n(C)c(=O)n2C`, the B-score is 0.299.

With `Cc1cc(=O)n2nc(N3CCCC(C(=O)NCCC4=CCCCC4)C3)sc2n1` (configuration not stated), the B-score is -0.152.

For the compound `COCCN1C(=O)c2oc3c(C)cc(C)cc3c(=O)c2C1c1cccc(O)c1` (configuration not stated), the B-score is 0.00288.

Take `COc1ccccc1NC(=O)CSc1nnc(-c2ccoc2C)n1CCc1ccccc1`: the B-score was 0.464.

Turning to `Cc1ccc(-n2ncc3c(N4CCN(c5ccc(F)cc5)CC4)ncnc32)c(C)c1`, the B-score was -0.824.

Regarding `CCOC(=O)c1sc(NC(=O)CSc2nnc(-c3ccco3)o2)c(C(=O)OCC)c1C`, the B-score was -0.0997.

For the compound `CCOC(=O)Cn1c(=O)oc2cc(S(=O)(=O)N(C)Cc3ccco3)ccc21`, the B-score was -0.339.

Take `CC(C)(C)c1cc(CN2CCN(CCC#N)CC2)cc(C(C)(C)C)c1O`: the B-score was 25.1 (active).

Take `Cc1cccn2c(=O)c3cc(C(=O)NCc4ccccn4)n(C)c3nc12`: the B-score was -0.541.

`COc1ccc(CN(C(=O)c2cccs2)c2nccs2)cc1OC`: the B-score is -0.233.

As to `O=C(Nc1ccc(-c2nnc(-c3ccccc3)o2)cc1)C1CCCO1` (configuration not stated), the B-score was 0.124.

As for `CCOC(=O)C1=C(C)NC(C)=C(C(=O)OCC)C1c1ccccn1`, the B-score was -0.0841.

With `COCCn1c(CN(Cc2ccccc2)Cc2ccccc2)nc2c1c(=O)n(C)c(=O)n2C`, the B-score is 0.66.

For the compound `CS(=O)(=O)c1ccc2nc(NC(=O)C3CCCCC3)sc2c1`, the B-score is 0.229.

On to `CCOC(=O)c1cc2n(c1N)-c1ccccc1C2=O`, for which the B-score was 145 (active).

For `O=C(CCSc1ccccc1)NCCSc1ccccn1`, the B-score was -0.157.

As for `CCOC(=O)c1cc2n(c1C)-c1ccccc1C2=O`, the B-score was 0.122.

As for `O=C(CSc1nc2ccccc2o1)N1CCN(c2ccc(Cl)cc2)CC1`, the B-score is 20.1 (active).

Turning to `CCOc1ccc2nc(N3CCCN(C(=O)Nc4ccccc4C)CC3)c(C#N)cc2c1`, the B-score was 49.3 (active).

On to `O=C(Nc1c(-c2ccccc2)nc2c(Br)cc(Br)cn12)c1ccco1`, for which the B-score was 1.35.

`Cc1ccc(C)n1C(Cc1ccccc1)C(=O)O` (configuration not stated): the B-score is -0.967.

For the compound `O=C(Nc1ccccc1N1CCCCC1)c1cccc(F)c1`, the B-score is 0.341.

Regarding `Cc1cc(C)cc(OCc2nnc(SCC(=O)Nc3ccccc3)o2)c1`, the B-score was 0.534.

Take `CCOc1cc(/C=N/O)cc(Br)c1OC`: the B-score was 0.00429.

For the compound `CCN=C1SC(CC(=O)Nc2ccc(C)cc2)C(=O)N1CC` (configuration not stated), the B-score was 5.15 (active).

As to `CN1C(C)(C)CC(NC(=O)CCC(=O)NC2CC(C)(C)N(C)C(C)(C)C2)CC1(C)C`, the B-score is -0.271.

With `Cc1ccc(NC(=O)CCN2CCc3ccccc3C2)cc1`, the B-score was -0.165.

Consider `O=C(NCCN1C(=O)C2C3C=CC(C3)C2C1=O)Nc1ccccn1` (configuration not stated), for which the B-score was 0.114.

`CCCS(=O)(=O)N1CCC(C(=O)NCCc2ccc(OC)c(OC)c2)CC1`: the B-score was -0.16.

Take `O=C(CN(Cc1ccccc1)C(=O)c1ccc2c(c1)OCCO2)NCc1ccc2c(c1)OCO2`: the B-score is 0.89.

With `Cc1cc(C)n(C(=O)c2ccc(C)c(S(=O)(=O)N3CCOCC3)c2)n1`, the B-score was -0.672.

On to `Cc1ccc(-c2c3c(=O)n(C)c(=O)n(C)c3cn2-c2ccccc2O)cc1`, for which the B-score was 0.252.

Take `Cn1c(=O)c2c(nc(SCC(=O)Nc3ccccc3N3CCCCC3)n2C)n(C)c1=O`: the B-score was 6.49 (active).

For `Clc1ccc(CSc2nnc([C@@H]3CCCN3)o2)cc1`, the B-score is -0.196.

Turning to `Cc1cc(C)c2nc(N3CCCC3)c(C#N)cc2c1`, the B-score was 0.391.

As for `CCOc1ccc(NCCC(=O)c2ccc3c(c2)OCO3)cc1`, the B-score was -0.0168.

`O=C(CC1NCCNC1=O)Nc1ccc(Oc2ccccc2)cc1` (configuration not stated): the B-score is 1.02.

In the case of `O=C(Nc1nc(-c2ccncc2)cs1)C1COc2ccccc2O1` (configuration not stated), the B-score is -1.04.

In the case of `COc1ccc(-c2c3c(=O)n(C)c(=O)n(C)c3cn2-c2cccc(OC)c2)cc1`, the B-score is 0.091.

With `COC(=O)Cn1cc(C(=O)c2cccs2)c2ccccc21`, the B-score is -0.298.

On to `COc1ccccc1N1CCN(C(=O)c2c(-c3c(Cl)cccc3Cl)noc2C)CC1`, for which the B-score is 4.97 (active).

`CCCCCNC(=O)Cc1ccc(OC)cc1`: the B-score is 1.29.

As to `Cc1cc2cc(CN(Cc3cccs3)Cc3nnnn3CC3CCCO3)c(=O)[nH]c2cc1C` (configuration not stated), the B-score is 6.85 (active).

Turning to `O=S(=O)(Nc1ccc2nc(-c3ccco3)[nH]c2c1)c1ccccc1`, the B-score is -0.0329.

Consider `C=CCn1c2ccccc2c2nnc(SC(CC)C(=O)Nc3nc(C)c(C(=O)OCC)s3)nc21` (configuration not stated), for which the B-score was 1.41.

Turning to `CCC(C)NC(=O)C1CCC(=O)N1Cc1ccc(C)cc1` (configuration not stated), the B-score was -0.196.

For the compound `Cc1ccc(F)cc1NC(=O)c1ccc2c(c1)OCO2`, the B-score is 0.368.

Consider `COc1cccc(-c2nn(C)c3sc(C(=O)N4CCN(c5ccccc5)CC4)cc23)c1`, for which the B-score is -0.654.

`O=C(CC1Nc2ccccc2NC1=O)Nc1ccccc1` (configuration not stated): the B-score was 3.46 (active).

For `O=C(Nc1cccc(NC(=O)N2CCN(c3ccccc3)CC2)c1)N1CCN(c2ccccc2)CC1`, the B-score was 5.66 (active).

On to `CCC(C)(C)n1nnnc1C(c1cccs1)N1CCN(Cc2ccccc2)CC1` (configuration not stated), for which the B-score is 0.516.
